HT1080NT lethal: kills 2HG-producing HT-1080-NT fibrosarcoma cells; HT-1080-NT fibrosarcoma viability, CellTiter-Glo ATP luminescence, 48 h; Potency, µM (top dose mostly 46.1 µM), for inactives: at the highest dose activity, negative = less viability, actives largely listed as cytotoxic; 360,000 tested, 1.6% active; AID 686970;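 note: NT is the 2HG producing partner of a matched IDH1 knockdown line; potency is the fitted concentration of half-maximal effect; 0% = DMSO-treated cells and -100% = media-only wells without cells; nearly all actives have a fitted effect of over 55% in size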
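Viability of the 2HG-overproducing fibrosarcoma line after 48 hours of compound exposure at 37 degrees C was determined by luminescence with CellTiter-Glo, and concentration-effect curves were then fitted and categorized.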
DT40 TDP1 CPT: DT40-hTDP1 cell growth loss with CPT; chicken DT40 Tdp1-/-;hTDP1 cells + 20 nM CPT, ATP luminescence, 48 h; Potency, µM (series often up to 46.2 µM), for the others: at the highest dose activity change, negative = growth inhibition, hits mostly inhibitors; 420,000 tested, 12% active; AID 686979; note: potency is the fitted concentration of half-maximal effect; nearly all actives have a fitted effect of over 55% in size
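Chicken DT40 Tdp1-/- cells complemented with human TDP1, 400 cells/well, exposed to compounds plus 20 nM camptothecin for at least 48 h at 37 C; viability read as ATP content by CellTiter-Glo luminescence.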
DT40 TDP1 no CPT: qHTS for Inhibitors of human tyrosyl-DNA phosphodiesterase 1 (TDP1): qHTS in cells in absence of CPT | DT40 Tdp1-/- hTDP1 cells, no CPT, ATP luminescence, 48 h | Potency, µM (top dose mostly 46.2 µM), for the others: top-dose activity change, negative = growth inhibition, most hits filed as inhibitors | 420,000 tested, 15% active; note: potency is the fitted concentration of half-maximal effect; nearly all actives have a fitted effect of over 55% in size
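A cellular qHTS used chicken DT40 cells lacking endogenous Tdp1 but carrying stably transfected human TDP1. Compounds were applied without camptothecin, and cell growth kinetics were judged by ATP-dependent luminescence after ≥48 hr.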
IL1B secr inh: inflammasome signaling inhibition, IL-1 beta readout | THP-1 LPS/ATP IL-1B secretion, AlphaLISA, 16 h; active compounds read low | activity change, % at 57.5 µM | 360,000 tested, 4.7% active | AID 743279; in the data active = activity change below about -50%; inconclusive = mostly about -30% to -49%
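THP-1 cells pretreated 1 hr with compounds (up to 57.5 uM final), then stimulated with LPS (250 ng/mL final) plus ATP (1.25 mM final); secreted IL-1B measured by AlphaLISA after 16 hr, decreased signal indicating inhibition.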
HT1080 IDH1KD tx: toxicity to HT-1080 IDH1 knockdown cells (counter line). HT-1080 IDH1 knockdown viability, ATP luminescence, 48 h. Potency, µM (titrated, usually from 46.1 µM), for inactives: top-dose activity, negative = toxicity, usual class: cytotoxic. 360,000 tested, 2% active. AID 686971;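 note: potency is the fitted concentration of half-maximal effect; 0% = DMSO wells and -100% = cell-free medium wells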
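IDH1KD HT-1080 cells, 750/well, RPMI + 5% FBS; compound pinned after 2 h settling; 48 h, 37 °C; CellTiter-Glo luminescence; % activity normalised to DMSO and no-cell wells; curves fitted, classed by r2 and efficacy.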
* = called active by the depositor; ? = inconclusive; . = no result given; [ ] = remark or other dose. A selection: hits, their analogues and other compounds. The true share with any hit is near 19%. Unless noted, calls come from the whole dose curve; as a rule, active = well fitted curve in the direction sought with a large enough effect; inconclusive = small, poorly fitted or top-dose-only effect, or another doubt; inactive = no such curve, though single readings can be large; an effect the other way counts as inactive or inconclusive. Unless noted, % is set by controls: 0 for no effect and ±100 for the full control effect.

SMILES	HT1080NT lethal	DT40 TDP1 CPT	DT40 TDP1 no CPT	IL1B secr inh	HT1080 IDH1KD tx
COc1ccc(NC(=O)C2Cc3c(-c4cccc(F)c4)ccnc3O2)cc1 (centres undefined)	-7%	21µM*	?	-10	?
CCOc1ccc(OCC)c(NC(=O)c2nnn(CC(=O)Nc3cc(Cl)ccc3OC)c2N)c1	.	-15%	-19%	.	.
Cc1ccc(C(C)C)c2oc(=O)cc(-c3ccc(-c4ccc(C(F)(F)F)cc4)cc3)c12	9%	15µM*	21µM*	0	11%
C1=C(c2ccccc2)Nc2ncnn2C1c1ccccc1 (centres undefined)	1%	5%	-26%	21	8%
CC(OC(=O)c1ccncc1)C(=O)Nc1cccc(Cl)c1 (centres undefined)	-2%	-5%	0%	17	-7%
O=C(N/N=C\c1cc(Br)cs1)C1COc2ccccc2O1 (centres undefined)	?	?	?	2	?
CC(C)(C)C(=O)NCCN1CCN(C(=O)C(C)(C)C)CC1	17%	-2%	-13%	9	9%
O=C(Nc1nc2ccccc2n1CCN1CCCCC1)c1ccco1	9%	?	?	0	13%
CCS(=O)(=O)N1CCN(CC(=O)NC2CCCCC2)CC1	21%	?	?	17	12%
Cc1ccccc1CN1CCN(S(=O)(=O)c2ccc(Cl)s2)CC1	-13%	23µM*	?	-8	-17%
COc1ccc(CC(N)c2csc(Nc3ccc(C(C)=O)cc3)n2)cc1 (centres undefined)	?	26µM*	21µM*	-14	?
COC(=O)CCCC1=CC2=C(c3ccccc3)C(=O)C(C)(OC(=O)C3CCCC3)C(=O)C2=CN1Cc1ccc2c(c1)OCO2 (centres undefined)	-12%	23µM*	?	-29	-4%
CC(=O)OC(C)C1C2=C(C(=O)CC1(C)O)C(=O)c1c(ccc(-c3ccc4c(c3O)C(=O)C3=C(C4=O)C(C(C)OC(C)=O)C(C)(O)CC3=O)c1O)C2=O (centres undefined)	-9%	1.2µM*	1.5µM*	5	-12%
CCOc1ccc2nc(NC(=O)CN3CCN(CC)CC3)sc2c1	-13%	1%	?	5	-20%
Cc1cccc2sc(N(CCN3CCOCC3)C(=O)CCS(=O)(=O)c3ccccc3)nc12	-12%	16µM*	21µM*	-98*	-10%
CC(=O)Nc1ccccc1NC(=O)c1cc(C)ccc1C	7%	17%	9%	16	5%
Cc1ccc(C(=O)/C=C/c2cn(CC(O)CN3CCCCCC3)c3ccccc23)cc1 (centres undefined)	.	12µM*	21µM*	.	.
CCOc1ccccc1NC(=O)c1c(NC(=O)c2cccc(C)c2)sc2c1CCC2	.	?	-26%	.	.
Cc1nc2ccccn2c1C(=O)N/N=C/c1ccccc1[N+](=O)[O-]	-8%	-15%	-1%	17	9%
COc1ccc(CNCCS(=O)(=O)NCc2ccc(OC)cc2)cc1	4%	5%	-4%	35	0%
COC(=O)C1CCN(C(=O)COC(=O)CCc2nc3ccccc3c(=O)[nH]2)CC1	10%	-16%	5%	-1	8%
CCN(CC(=O)Nc1ccccc1C(F)(F)F)C(=O)c1ccccc1OCc1ccc(F)cc1	0%	16µM*	21µM*	-18	-1%
Cc1nc2ncnn2c(N2CCC(C(=O)NCC3CCCO3)CC2)c1Cc1ccccc1 (centres undefined)	6%[9.24 µM]	-17%	-16%	0	-3%
CN1C2=C(C(=O)CC(C)(C)C2)C(c2cccs2)C2=C1CC(C)(C)CC2=O	16%	0%	-13%	-6	17%
Fc1cc2[nH]c(=S)[nH]c2c(Br)c1N1CCSCC1	-29%	?	-23%	-5	?
SMILES	HT1080NT lethal	DT40 TDP1 CPT	DT40 TDP1 no CPT	IL1B secr inh	HT1080 IDH1KD tx
CCc1ccc(CNC(=O)C2CCCN(c3nn4c(=O)cc(C)nc4s3)C2)cc1 (centres undefined)	-8%	-28%	-23%	-7	-2%
COc1cc(Cl)c(C)cc1NC(=O)c1cn(C2CCCC2)c(=O)c2c1c1ccccc1n2C	.	0.65µM*	?	.	.
NC(=O)C1CCN(C(=O)C2CCC(=O)N(CC3CCCCC3)C2)CC1 (centres undefined)	21%	2%	2%	9	15%
CC[n+]1c(/C=C(/C)SC)sc2ccccc21	-1%	4.6µM*	5.2µM*	24	0%
O=C(Nc1nccs1)c1ccccc1Br	7%	14%	-19%	4	14%
Cc1ccc(NC(=O)CCc2c(C)nn(-c3ccc(N4CCCCC4)nn3)c2C)cc1F	-5%	?	?	?	-13%
Nc1c(NC2CCCCC2)c2ccccc2oc1=O	-14%	?	16µM*	19	?
Cc1oc(S(=O)(=O)N2CCCCC2)cc1NC(=O)Nc1ccc(Cl)cc1	-3%	16µM*	16µM*	26	-7%
CCN(CC)c1ccc(/C=N/Nc2nc3ccccc3[nH]2)cc1	?	3.3µM*	4.6µM*	-85*	?
COc1cc([N+](=O)[O-])ccc1NC(=O)NCC1CCN(Cc2ccc(Cl)cc2)CC1	?	?	?	-79*	?
CC(C)(C)CC(=O)Nc1ccc(Nc2ccccc2)cc1	-6%	-26%	-28%	-62*	-15%
CC(=O)N1c2ccc(S(=O)(=O)NCC3CCC(C(=O)NCc4ccc(C)o4)CC3)cc2CC1C (centres undefined)	1%	?	-6%	18	-14%
CC(=O)Nc1ccc(C(=O)OCC(=O)NC2CCCCCC2)cc1	-4%	3%	-14%	25	-2%
